# Source: PubChem BioAssay (National Center for Advancing Translational Sciences (NCATS))
# A selection: hits, their analogues and other compounds. The true share with any hit is near 10%.
# HPGD block = qHTS Assay for Inhibitors of HPGD (15-Hydroxyprostaglandin Dehydrogenase); purified HPGD, NADH fluorescence kinetic, PGE2 substrate; Potency, µM, inactives show top-dose activity change, negative = inhibition, actives largely listed as inhibitors; 150,000 compounds, 4.3% hits; AID 894, 2007; further: potency means the concentration at half of the fitted maximal effect
# Target sequence (P15428 whole entry, looked up): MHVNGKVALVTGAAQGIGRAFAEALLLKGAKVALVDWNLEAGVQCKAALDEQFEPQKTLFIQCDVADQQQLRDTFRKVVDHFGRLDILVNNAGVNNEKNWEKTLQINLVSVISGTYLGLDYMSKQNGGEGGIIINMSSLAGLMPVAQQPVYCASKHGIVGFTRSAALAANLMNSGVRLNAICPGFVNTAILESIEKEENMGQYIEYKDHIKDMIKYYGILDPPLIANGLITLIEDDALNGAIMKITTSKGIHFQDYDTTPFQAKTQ
#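 NADH formation kinetics: reaction with 30 uM PGE2 and 1 mM NAD+ (final), 20 nM enzyme, Tris-HCl pH 8 with Tween 20, after 15 min compound preincubation at room temperature. Fluorescence change, last versus first of five reads.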
# 12-hLO inh = qHTS Assay for Inhibitors of 12-hLO (12-human lipoxygenase) | purified 12-hLO, xylenol orange hydroperoxide absorbance | Potency, µM (titrated, usually from 57.1 µM), for inactives: top-dose activity change, negative = inhibition, hits mostly inhibitors | 150,000 compounds, 0.12% hits | AID 1452, 2008; active means well fitted inhibition curve with a large enough effect; inconclusive means small, poorly fitted or top-dose-only effect; further: potency means the concentration at half of the fitted maximal effect; nearly all actives have a fitted effect of over 55% in size
#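 150 nM 12hLO, 25 mM Hepes pH 7.0 + 0.01% Triton X-100; cpd preinc 15 min RT; 40 uM arachidonic acid, 30 min RT; Fe-XO 30 min; A573/A405 ratio as read-out.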
# Lamin A splicing = qHTS Assay for Modulators of Lamin A Splicing; AID 1487, 2009; 200,000 compounds, 0.01% hits; Potency, µM (doses to about 46.1 µM), for inactives: top-dose ratio change, negative = inhibition, actives largely listed as inhibitors; HeLa LMNA splicing GFP/RFP minigene ratio, 48 h; active means well fitted inhibition curve with a large enough effect in the signal ratio, with a control signal flat, not every such curve was filed as active; inconclusive means small, poorly fitted or top-dose-only effect, or effect the other way, or a change in a side signal; the % refers to the signal ratio; further: potency means the concentration at half of the fitted maximal effect
#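 Read-out is the ratio of GFP to DsRed2 object intensity, acquired by 488 nm laser-scanning cytometry on HeLa lamin A-EGFP minigene reporter cells. Compound incubation 48 hrs at 37 °C in Opti-MEM with 2% FBS; DMSO 0.5% final.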
# PNC inhibitor = High Content Assay for Compounds that inhibit the Assembly of the Perinucleolar Compartment; PC3M PTB-GFP, PNC prevalence imaging, 16 h; active compounds read low; activity change (PNC), negative = inhibition, % at 10 µM; 140,000 compounds, 3.1% hits;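 active means readout at or below -70, meaning at least 70% loss of cells showing the perinucleolar compartment, a nuclear body marking cancer cells; inconclusive means readout between -30 and a set limit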;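 further: plate controls were DMSO wells for no effect and camptothecin positive control wells for full effect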
#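 Read-out is percentage of cells bearing a perinucleolar compartment, from automated 20x imaging of fixed, Hoechst-stained PC3M PTB-GFP cells. Cells were seeded 4 h, then exposed 16 h to compound (23 nl of library stock) in duplicate plates.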
# ALDH1A1 block = qHTS Assay for Inhibitors of Aldehyde Dehydrogenase 1 (ALDH1A1). Aldehyde dehydrogenase 1A1 (Homo sapiens), P00352. Purified ALDH1A1, NADH fluorescence, propionaldehyde substrate. Potency, µM (doses to about 75.3 µM), without a hit: at the highest dose activity, negative = inhibition, actives largely listed as inhibitors. 220,000 compounds, 7.3% hits. AID 1030, 2008;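 further: potency means the concentration at half of the fitted maximal effect; plate controls were no enzyme wells and a reference inhibitor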
# Starred values were filed as active, the others as inactive; ? = inconclusive; / = not tested or not shown; [ ] = remark or other dose. Unless noted, the call rests on the fitted dose curve; in most records, active means well fitted inhibition curve with a large enough effect (not every such curve was filed as active); inconclusive means small, poorly fitted or top-dose-only effect, or another doubt; inactive means no such curve, though single readings can be large or run the other way. Unless noted, on the % scale 0 is the no-effect control and ±100 the full control effect.
SMILES,HPGD block,12-hLO inh,Lamin A splicing,PNC inhibitor,ALDH1A1 block
S=C(NCc1ccccc1)NCc1ccc2c(c1)OCO2,16µM*,-7%,7%,?,?
COc1ccc(CC(N)C(=O)NC2C(CO)OC(n3cnc4c(N(C)C)ncnc43)C2O)cc1 (centres undefined),-4%,-2%,/,/,-3%
CSc1cccc(NC(C)=O)c1,-2%,4%,11%,?,9%
O=C(CSc1nnc(-c2cccs2)n1CC1CCCO1)c1cc2ccccc2o1 (centres undefined),?,-12%,9%,-29,28µM*
Cc1ccccc1-n1c(N)c(C(=O)Nc2ccc(F)cc2)sc1=S,/,/,/,/,20µM*
CC1CCCCN1c1nnc(N)s1 (centres undefined),?,-4%,?,-3,?
CC(C)NC(=O)CCS(=O)(=O)c1cccc2nonc12,-5%,0%,5%,13,25µM*
CCn1c(SCC(=O)N2CCc3ccccc32)nnc1-c1ccncc1,-12%,-8%,14%,?,-2%
CN(C)c1ccc(N2C(=O)CSC2=S)cc1,-16%,-5%,-7%,-9,2.2µM*
O=c1cc(O)c2sc(Nc3ccc(F)c(Cl)c3)nc2[nH]1,/,/,?,/,7.9µM*
S=c1[nH]nc(-c2cc(-c3ccco3)[nH]n2)n1-c1ccccc1Cl,32µM*,?,0%,32,7.1µM*
O=C(NNc1ccnc2cc(Cl)ccc12)C1CCCCC1,/,/,-9%[9.22 µM],/,5%
C[C@H]1C[C@H]2[C@H]3CCC4=CC(=O)C=C[C@@]4(C)[C@]3(F)[C@H](O)C[C@]2(C)[C@@]1(O)C(=O)COP(=O)(O)O,-1%,0%[11.4 µM],/,/,18%[13.5 µM]
CCN(CC)c1c([N+](=O)[O-])c(=O)n(C)c2ccccc12,/,/,/,/,4%
O=C(NC(N1CCCCCC1)C(Cl)(Cl)Cl)c1ccccc1Cl (centres undefined),-17%,2%,-7%,13,11µM*
Cc1cc2cc(CNC(=O)c3cc4ccccc4o3)ccc2n1C,7.1µM*,0%,?,-9,?
Cc1nnc(SCC(=O)OC2CC(C)CCC2C(C)C)[nH]c1=O (centres undefined),-6%,-1%,0%,-3,?
CCOc1ccccc1C(=O)NCc1ccc2c(c1)OCO2,4µM*,-5%,7%,55,3%
COc1ccc(-n2c(SCC(N)=O)nc3nc4c(cc3c2=O)COC(C)(C)C4)cc1,-23%,-2%,3%,1,3.5µM*
O=C(Nc1ccc(N2CCOCC2)cc1)c1cccc(S(=O)(=O)N2CCCCC2)c1,9%,-2%,-14%,11,?
O=C(CSc1nc(=O)[nH]c2c1CCCC2)Nc1ccccc1C(F)(F)F,/,/,2%[46 µM],/,/
FC(F)Sc1ccc(N=C2NN=C(c3ccc4c(c3)OCCO4)CS2)cc1,-8%,-20%,?,21,?
CC(=O)Nc1c(I)cc(I)c(C(=O)O)c1I,-1%,1%,-7%,/,8%
CC(C)CNC(=S)NNC(=O)c1csc2c1CCCC2,-3%,-2%,?,-6,-3%
COc1ccc(C(C)=O)cc1CSc1ncccn1,/,/,-6%[46 µM],/,-8%
SMILES,HPGD block,12-hLO inh,Lamin A splicing,PNC inhibitor,ALDH1A1 block
Cc1nc(NC2CCCCC2)c2nc(-c3ccccc3)n(CCN(C)C)c2n1,?,0%,/,/,?
C/C(=N\NC(=O)c1ccncc1)c1cc2ccccc2oc1=O,?,1%,-8%,?,13%
NC(=O)CSc1nc2scc(-c3ccco3)c2c(=O)n1-c1ccccc1,-15%,-15%,-5%,-27,3.5µM*
COCC#Cc1ccc(C2NC(C(=O)O)CCC2C)cc1 (centres undefined),/,/,/,/,16%[13.5 µM]
CC[C@]1(O)C[C@H]2CN(CCc3c([nH]c4ccccc34)[C@](C(=O)OC)(c3cc4c(cc3OC)N(C=O)[C@H]3[C@@](O)(C(=O)OC)[C@H](OC(C)=O)[C@@]5(CC)C=CCN6CC[C@]43[C@H]65)C2)C1,/,-5%,/,/,/
COc1ccc(NC(=O)CC2Sc3ncnn3C2=O)cc1 (centres undefined),7.9µM*,-2%,-24%,24,0.4µM*
COc1cccc(-c2cc(C(=O)N3CCCCC3C)no2)c1 (centres undefined),16µM*,-3%,18%,56,-13%
Cc1ccc(C(=O)O)cc1NC(=S)NC(=O)c1ccc(-c2ccccc2)cc1,/,/,?,/,14µM*
CC(Sc1nnnn1-c1ccccc1)C(=O)Nc1ccc(Cl)cn1 (centres undefined),-12%,-16%,3%,13,5µM*
COc1ccccc1NC(=O)c1cc2ccc(O)cc2o/c1=N\O,-17%,-11%,?,0,-9%
COc1cccc(-c2nc(CS(=O)(=O)CC(=O)N3CCN(c4ccccn4)CC3)c(C)o2)c1,-10%,-1%,?,?,32µM*
Nc1nc(-c2ccccc2)c(N=Nc2cccnc2)s1,/,/,-8%[46 µM],/,20µM*
O=C1CC(NC23CC4CC(CC(C4)C2)C3)C(=O)N1c1ccc2c(c1)OCO2 (centres undefined),-5%,-1%,14%,-16,11µM*
Cc1cc(C)c(C)c(S(=O)(=O)NCCC(=O)O)c1C,-1%,-3%,/,/,11%
C=CCn1c(SCC(=O)c2ccccc2)nnc1-c1cc2ccccc2o1,14µM*,-5%,-3%,?,?
NC(=S)Nc1ccc(Oc2ccc(NC(N)=S)cc2)cc1,22µM*,?,-3%,?,28µM*
CC(=O)c1cccc(NC(=O)Cc2ccc3c(c2)CCCC3)c1,25µM*,-26%,-4%,-9,13µM*
O=C1CCCC(=O)C1CS(=O)(=O)c1ccccc1,/,/,/,/,13µM*
COCCN1C(=O)C(O)=C(C(=O)c2cccs2)C1c1ccccc1 (centres undefined),-5%,13%,6%,63,2%
CCc1ccccc1NC(=O)c1ccc(F)c(S(=O)(=O)N2CCN(c3ccccc3OC)CC2)c1,/,/,-21%[46 µM],/,/
CCOc1ccc(NC(=O)Nc2nnc(CC)s2)cc1,-8%,-10%,-1%,36,?
